Inconclusive results are not listed. Active and inactive are the calls of the source. How the source made its calls, unless noted: active means hit-call score of the fitted dose curve at least 0.9, where 1 is the maximum; inactive means score below 0.9.

The text below walks through data of PubChem BioAssay (EPA / NIEHS).

Assay [1] in a line: CCTE_Shafer_MEA_acute_spike_number: CCTE's Neural Acute Assay for Total Number of Spikes, Shafer Lab (AID 2284008).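 On AC50: curve fitted for decrease in spike count so AC50 reflects inhibitors.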 The procedure, abridged: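 Rat primary cortical neurons on 48-well MEA plates, DIV 13 or 15, at 37 C. 40 min baseline then 40 min with compound (0.03-40 uM); spikes detected at 8x rms noise, expressed as percent change from baseline.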
Assay [2] in a line: CCTE_Shafer_MEA_acute_firing_rate_mean: CCTE's Neural Acute Assay for Mean Firing Rate, Shafer Lab (AID 2284009).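 Further: analyzed for loss of signal so actives lower firing rate relative to DMSO.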 The procedure, abridged:
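Percent change in well-mean firing rate was derived from extracellular spikes detected at 8x rms noise (300-5000 Hz band-pass) before and after a 40-min compound exposure. Cultures were primary rat cortical neurons, tested at 0.03-40 uM.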

The nature of assay [3]: CCTE_Harrill_HTTr_Viability_MCF7: CCTE's 6-hour Cell Viability Assessment for the High-Throughput Transcriptomics (HTTr) Platform, in MCF-7 cells cultured in DMEM + 10% fetal bovine serum, Harrill Lab (AID 2284010). The procedure, abridged:
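Cells were dosed with chemicals in an eight-point dilution series, imaged 6 hours later for propidium iodide uptake, and the endpoint was analyzed by bidirectional fitting against DMSO as negative control.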

Assay [4] can be described thus: CCTE_Harrill_HTTr_Apoptosis_MCF7: CCTE's 6-hour Apoptosis Assessment for the High-Throughput Transcriptomics (HTTr) Platform, in MCF-7 cells cultured in DMEM + 10% fetal bovine serum, Harrill Lab (AID 2284011). The procedure, abridged: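 MCF-7 cells in DMEM + 10% FBS exposed 6 h to chemicals over an eight-point dilution series. Caspase-3/7 activation imaged by high-content CellEvent Green staining; fitted bidirectionally versus DMSO.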

The nature of assay [5]: CCTE_Harrill_HTTr_CellCount_MCF7: CCTE's Cell Proliferation Assessment for the High-Throughput Transcriptomics (HTTr) Platform, Harrill Lab (AID 2284012; active means hit-call score of the fitted dose curve at least 0.9, where 1 is the maximum;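 further: cells exposed to compound for six hours; intended direction is loss of nuclei count meaning fewer cells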). The procedure, abridged: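 Chemicals in eight-point dilution series are added to MCF-7 cells for six hours, nuclei are stained with Hoechst and imaged, and per-well nuclei counts are fitted in both directions relative to DMSO controls.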

Assay [6] is described as follows: CCTE_Shafer_MEA_acute_burst_number: CCTE's Neural Acute Assay for Single-Electrode Bursts, Shafer Lab (AID 2284013). The procedure, abridged:
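Spontaneous network activity of primary rat cortical neurons was recorded extracellularly on microelectrode arrays at 37 C, with 40-min periods before and during exposure to 0.03-40 uM compound on DIV 13 or 15.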

The nature of assay [7]: CCTE_Shafer_MEA_acute_burst_duration_mean: CCTE's Neural Acute Assay for Mean Burst Duration, Shafer Lab (AID 2284014).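 Further: hits are decreases in mean burst duration relative to DMSO controls.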 In short, it runs like this:
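Read-out is the per-well percent change in mean burst duration (first to last spike within a single-electrode burst) between 40-min recordings before and after compound. Cultures were primary rat cortical neurons on MEAs, dosed at 0.03-40 uM on DIV 13 or 15.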

Assay [8] is described as follows: CCTE_Shafer_MEA_acute_per_burst_spike_number_mean: CCTE's Neural Acute Assay for Average Number of Spikes Per Burst, Shafer Lab (AID 2284015).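 Further: hits are decreases in mean spikes per burst versus baseline.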 The procedure, abridged:
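Rat primary cortical neurons on 48-well MEAs (DIV 13 or 15) were treated with 0.03-40 uM compound at 37 C. Mean spikes per burst over 40 min were recorded before and after exposure and expressed as percent change from baseline, relative to DMSO.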

The nature of assay [9]: CCTE_Shafer_MEA_acute_interburst_interval_mean: CCTE's Neural Acute Assay for Mean Interburst Interval, Shafer Lab (AID 2284016).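 Further: percent change of mean interburst interval versus each well's own pre-dose baseline; curves fitted for decrease in interburst interval relative to DMSO.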 The procedure, abridged:
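Rat primary cortical neurons on 48-well MEAs at DIV 13 or 15 were exposed acutely to 0.03-40 uM. Spikes detected at 8x rms noise, 37 C. Mean interburst interval from 40 min recordings expressed as percent change from 40 min pre-treatment baseline.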

Assay [10] can be described thus: CCTE_Shafer_MEA_acute_burst_percentage_mean: CCTE's Neural Acute Assay for Percentage of Spikes in a Burst, Shafer Lab (AID 2284017).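 On AC50: curve fitted for loss of signal so potency reflects decreased burst percentage.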 The procedure, abridged: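 Primary rat cortical neurons on 48-well MEA plates, treated on DIV 13 or 15 at 0.03-40 uM. Spikes detected at 8x rms noise at 37C; percent change from 40-min baseline to 40-min post-dose recording, fitted versus DMSO.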

A short description of assay [11]: CCTE_Shafer_MEA_acute_burst_percentage_std: CCTE's Neural Acute Assay for Standard Deviation of Burst Percentage, Shafer Lab (AID 2284018).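 Further: fitted in the negative direction so actives lower burst percentage SD.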 The procedure, abridged: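 Value is percent change from baseline in the across-electrode SD of spikes-in-bursts percentage, wells with >/= 10 active electrodes. Acute 40-min exposure to 0.03-40 uM on DIV 13 or 15 rat cortical cultures, recorded at 37 C after 40-min baseline.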

Assay [12] can be described thus: CCTE_Shafer_MEA_acute_per_network_burst_spike_number_mean: CCTE's Neural Acute Assay for Average Number of Spikes in a Network Burst, Shafer Lab (AID 2284019).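 On AC50: curve fitted for loss of signal so actives reduce spikes per network burst.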 The procedure, abridged:
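Read-out is mean spike count per network burst, taken as percent change between a 40-min pre-exposure and a 40-min post-exposure recording per well. Rat primary cortical neurons on MEAs at 37 C, DIV 13 or 15; compounds at 0.03-40 uM.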

Assay [13] in a line: CCTE_Shafer_MEA_acute_per_network_burst_spike_number_std: CCTE's Neural Acute Assay for Standard Deviation of Number of Spikes in a Network Burst, Shafer Lab (AID 2284020).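 Further: fitted for decrease in spike-number SD versus DMSO so actives lower it.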 The procedure, abridged:
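Spontaneous network activity of primary rat cortical neurons is recorded extracellularly before and after a 40-min compound exposure (0.03-40 uM) at 37 C. The endpoint is the well's percent change in burst spike-number SD.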

The nature of assay [14]: CCTE_Shafer_MEA_acute_per_network_burst_electrodes_number_mean: CCTE's Neural Acute Assay for Mean Number of Electrodes in a Network Burst, Shafer Lab (AID 2284021).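 Further: curves fitted for decreases only so hits reduce electrodes per burst.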 The procedure, abridged:
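Rat primary cortical neurons on 48-well MEAs, DIV 13 or 15, were treated at 0.03-40 uM. Spikes were detected at 8x rms noise and recorded at 37 C. The mean electrodes per network burst in a 40 min exposure recording was expressed as percent change from a 40 min baseline.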

A short description of assay [15]: CCTE_Shafer_MEA_acute_network_burst_percentage: CCTE's Neural Acute Assay for Percentage of Network Bursts, Shafer Lab (AID 2284022).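 Further: curves fitted for loss so actives lower network burst percentage.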 The procedure, abridged:
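Rat primary cortical neuron networks on 48-well MEA plates, DIV 13 or 15, treated acutely with compound (0.03-40 uM, at least three wells). Percent of spikes within network bursts compared between 40-min recordings before and during exposure at 37 C, expressed as percent change.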

Assay [16] is described as follows: CCTE_Shafer_MEA_acute_cross_correlation_area: CCTE's Neural Acute Assay for Area of Cross Correlation, Shafer Lab (AID 2284024).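 Further: curves fitted for loss of cross-correlation area so actives lower synchrony.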 In short, it runs like this:
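Rat primary cortical neurons on 48-well MEA, DIV 13 or 15; compounds 0.03-40 uM. Baseline and post-exposure 40 min recordings at 37 C; percent change in area under pooled inter-electrode cross-correlation near zero lag, relative to DMSO.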

Assay [17] in a line: CCTE_Shafer_MEA_acute_cross_correlation_HWHM: CCTE's Neural Acute Assay for Cross Correlation at Half Width at Half Maximum, Shafer Lab (AID 2284026).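 Further: percent change per well from pre-dose baseline in spike cross-correlogram half width; hits are a decrease in cross-correlogram half width relative to DMSO.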 The procedure, abridged:
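Rat primary cortical neurons on 48-well MEA plates; 40-min baseline and 40-min post-exposure recordings at 37 C on DIV 13 or 15, compounds 0.03-40 uM. Spikes detected at 8x rms noise; percent change in cross-correlogram HWHM per well vs baseline.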

Assay [18] in a line: CCTE_Simmons_MITO_max_resp_rate: CCTE's HepG2 Seahorse XF Respirometric Screening Assay at Maximal Respiratory State [uncoupled], Simmons Lab (AID 2284002). The conditions noted are these: actives raise or lower the signal. In short, it runs like this:
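HepG2 oxygen consumption measured on Seahorse XF after FCCP uncoupling, following test compound injection; 7 concentrations from 125 nM to 100 uM final. Readings every 6 min over 72 min, three biological replicates; bidirectional fit versus DMSO.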

The nature of assay [19]: CCTE_Simmons_MITO_inhib_resp_rate: CCTE's HepG2 Seahorse XF Respirometric Screening Assay at Inhibited Respiratory State [full ETC block], Simmons Lab (AID 2284006). The conditions noted are these: actives raise or lower the signal. The procedure, abridged: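 Compound injected onto HepG2 cells (125 nM–100 uM final, 7 points); FCCP then rotenone/antimycin A added. Oxygen consumption read every 6 min (3 min mix, 3 min measure) for 72 min. Inhibited-state OCR fitted against DMSO.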

Assay [20] is described as follows: CCTE_Simmons_MITO_viability: CellTiter-Glo Viability Assessment for CCTE's HepG2 Seahorse XF Respirometric Screening Assay [post-hoc], Simmons Lab (AID 2284007; active means hit-call score of the fitted dose curve at least 0.9, where 1 is the maximum;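 further: cells exposed to chemical for 90 min before the ATP read; actives lower ATP signal relative to DMSO baseline meaning reduced viability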). In short, it runs like this: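 After the Seahorse oxygen-consumption sequence (basal, FCCP, rotenone/antimycin A; 72 min total), HepG2 viability was scored as ATP content by bioluminescence. Chemicals ran at seven concentrations up to 100 uM final for 90 min.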

`c1ccc(N=Nc2ccccc2)cc1`: the call in [1], in assay [2], in assay [3], in [4], in [5] and in assay [6] was inactive. The call in [7], in assay [8], in assay [12], in [13], in assay [14] and in assay [16] was inactive. Moreover, the molecule was called inactive in assay [17]. The AC50 in assay [9] was 34.6 µM (active); in assay [10], 26.8 µM (active); in [11] it was 36.2 µM (active); in [15], 5.14 µM (active).
Regarding `O=C(N[C@H](c1ccccc1)[C@@H]1CN2CCC1CC2)c1c(Cl)ccc(C(F)(F)F)c1Cl`, the AC50 in assay [1] was 1.55 µM (active); in [2], 1.55 µM (active); in [6], 1.68 µM (active); in assay [17], 18.5 µM (active). The outcome in [3], in [4], in [5], in assay [7], in [8] and in assay [9] was inactive. Further, the molecule was classed as inactive in [10], in assay [11], in [12], in assay [13], in [14] and in assay [15]. In addition, the result in assay [16] was inactive.
In the case of `C=CCc1ccc2c(c1)OCO2`, the result in assay [3] and in [4] was inactive.
As to `ClC1=C(Cl)C2(Cl)C3C(Cl)C=CC3C1(Cl)C2(Cl)Cl` (stereo not given), the AC50 in assay [1] is 7.52 µM (active); in assay [2] it was 7.53 µM (active); in [6], 20 µM (active); in [8], 4.15 µM (active); in assay [10], 0.72 µM (active); in assay [11], 20 µM (active). Moreover, the AC50 in assay [12] is 4.22 µM (active); in assay [14], 4.31 µM (active); in assay [16] it was 4.37 µM (active). For the same molecule, the result in [3], in assay [4], in assay [5], in assay [7], in assay [9] and in [13] was inactive. In addition, the molecule was classed as inactive in assay [15] and in assay [17].
With `O=[N+]([O-])c1ccc(Oc2ccc(Cl)cc2Cl)cc1`, the concentration at half-maximal activity (AC50) in [1] was 9.28 µM (active); in assay [2], 9.76 µM (active); in [9], 4.1 µM (active); in assay [10], 10.6 µM (active); in assay [13], 10.8 µM (active); in [14] it was 20 µM (active). For the same molecule, the AC50 in assay [15] was 20 µM (active); in assay [17], 10.9 µM (active). The result in assay [3], in assay [4], in assay [5], in assay [6], in assay [7] and in [8] was inactive. Besides, the result in assay [11], in assay [12] and in assay [16] was inactive.
Turning to `C[C@]12C=CC3=C4CCC(=O)C=C4CC[C@H]3[C@@H]1CC[C@@H]2O`, the result in [18], in assay [19], in [3], in assay [4] and in assay [5] was inactive.
As for `[Cl-].[Cl-].[Hg+2]`, the concentration at half-maximal activity (AC50) is 50 µM (active) in assay [18]; 50 µM (active) in assay [19]; 15.3 µM (active) in assay [20]; 31.4 µM (active) in assay [1]; 31 µM (active) in assay [2]; 29.8 µM (active) in assay [7]. The values for the concentration at half-maximal activity (AC50) in assay [10], in [14] and in assay [17] were 20 µM (active), 24.6 µM (active) and 29.3 µM (active), respectively. Besides, the outcome in [3], in assay [4], in assay [5], in assay [6], in [8] and in assay [9] was inactive. Besides, the call in assay [11], in assay [12], in [13], in assay [15] and in [16] was inactive.
